# A selection: hits, their analogues and other compounds. The true share with any hit is near 1.6%.
# KCNQ2 inh – inhibitors of rat KCNQ2 potassium channel | CHO-K1 KCNQ2, FluxOR thallium flux, 20 min; hits give low values | B-score at 10 µM | actives 1.1% (n = 310,000) | AID 2156;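 active means fluorescence ratio B-score at most minus 3 library SDs, with starting brightness B-score within 2 library SDs, cut at about -5.5 in these data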
# KCNQ2 pot – KCNQ2 (rat) channel potentiation; actives 0.54% (n = 310,000); CHO-K1 KCNQ2, FluxOR thallium flux fluorescence; hits give high values; AID 2239; B-score at 10 µM; O88943;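 active means fluorescence ratio B-score at least 3 SD of library B-scores, with initial fluorescence B-score within 3 of them, cut at about 5.3 in these data; same plate scores as AID 2156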;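 further: B-score of peak minus minimum over baseline fluorescence ratio after K+ and Tl+ stimulus; positive B-score means potentiation of KCNQ2 with more thallium influx and brighter signal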
# An asterisk follows results filed as active; i = inactive; . = no result shown.
SMILES,KCNQ2 inh,KCNQ2 pot
O=C([O-])c1ccccc1-[n+]1c(-c2ccccc2)cc(-c2ccccc2)cc1-c1ccccc1,i,.
Cc1ccc2c(c1)N(C(=O)CCC(=O)N1CCC(C(N)=O)CC1)CC(C)O2 (stereo not given),i,.
Cc1ccc(NC(=O)N2CCCCCC2)c(C)c1,i,2.1
Cc1cccn2c(CNCC3(c4ccccc4)CCCC3)c(C(=O)N3CCOCC3)nc12,i,.
O=C(O)CC1(CC(=O)Nc2ccc3c(c2)OCCCO3)CCCCC1,i,.
CCN1CCN(C(=O)c2cc(-c3cccnc3)nc3ccc(Br)cc23)CC1,-8.3*,-8.3
Fc1ccccc1COc1ccc2ccccc2c1CNc1nn[nH]n1,i,.
COc1cccc(/C=C(\C)C(=O)c2c(C)cc(C)[nH]c2=O)c1OC,i,0.2
CCOc1ccc2nc(SCc3ccc(C(=O)OC)o3)[nH]c2c1,i,.
Cc1cc(NC(=O)CSc2nnc(CNC(=O)c3ccc(C(C)(C)C)cc3)o2)no1,-6.4*,-6.4
CN(C)S(=O)(=O)n1ccnc1,i,.
CC(c1ccco1)N(C(=O)C12CC3(C)CC(C)(CC(C)(C3)C1)C2)c1ccccn1 (stereo not given),-6.3*,-6.3
COc1cc(-c2nnc(SCC(=O)N3c4ccccc4Sc4ccccc43)o2)cc(OC)c1OC,i,.
O=C(c1c[nH]c(C(=O)C(Cl)(Cl)Cl)c1)c1ccc(F)cc1F,i,.
CCCN(CCC)CCNC(=O)C1(O)c2ccccc2NC(=O)N1c1cccc(OC)c1 (stereo not given),i,0.07
CC(C)Oc1ccc(C(CCNCc2ccc(O)cc2)c2ccccc2)cc1 (stereo not given),i,.
O=C(c1cc(-c2ccc(Br)cc2)nc2ccccc12)N1CCC1,-6.4*,-6.4
O=[N+]([O-])c1ccc(N2CCN(c3ccccn3)CC2)c(Cl)c1,i,.
CCOC(=O)c1ccc(NC(=S)NCCc2ccc(F)cc2)cc1,i,0.83
O=S(=O)(c1ccccc1)N1CCN=C1SCc1c(F)cccc1Cl,-6.3*,-6.3
CC(C)(C)NS(=O)(=O)c1cc(C(=O)Nc2sccc2C#N)ccc1Cl,i,.
CCOC(=O)C(C)(C)N(Cc1ccccc1C)S(=O)(=O)c1ccc(Cl)c([N+](=O)[O-])c1,-7.2*,-7.2
Fc1ccccc1Cc1noc(CN2CCN(c3ccc(Cl)cn3)CC2)n1,-5.6*,-5.6
CC1(C)CN2C(=S)N(c3ccccc3)C(c3ccccc3)N2C1 (stereo not given),-5.6*,-5.6
Cn1c(/N=C/c2c(O)ccc3ccccc23)nc2ccccc21,i,9.9*
SMILES,KCNQ2 inh,KCNQ2 pot
O=C(O)CC(Sc1n[nH]c(=S)s1)C(=O)O (stereo not given),i,1.1
Cc1ccc(S(=O)(=O)NCC(=O)OCc2nnc(-c3ccccc3)o2)cc1,i,0.73
c1coc(Cn2c(SCc3nc4ccccc4[nH]3)nnc2-c2cccs2)c1,i,.
O=[N+]([O-])c1cccc(OCCCN2CCC(Cc3ccccc3)CC2)c1,-5.7*,-5.7
CC1(c2nnc(-c3cccc(Cl)c3)o2)CC(c2c(Cl)cccc2Cl)=NO1 (stereo not given),-5.6*,-5.6
N=c1c2c3c(sc2ncn1Cc1ccco1)CCCCC3,i,0.74
CCCCCc1ccc(C(=O)CCCC)c(=S)[nH]1,i,8*
Fc1ccccc1Oc1nc(-c2ccncc2)nc2ccccc12,i,0.38
CCCC/C=C/[C@H](c1ccccc1)[C@H](CO)Cc1cccnc1,-5.7*,-5.7
O=C(NCC(=O)N(CC1CCCO1)C(C(=O)NC1CCCC1)c1cccnc1)c1ccco1 (stereo not given),i,0.42
CC(C)SCCCOc1ccc(C(C)(C)C)cc1,-5.8*,-5.8
Cc1nc(NC(=O)C2CCCC2)sc1Cc1ccc2c(c1)OCO2,i,0.1
CC[C@H]1c2[nH]c3ccccc3c2C[C@@H]2C(=O)N(c3ccc(F)cc3)C(=O)N21,i,0.42
Cc1ccccc1C(=O)NC1CCN(CC(=O)N2CCCCC2C)CC1 (stereo not given),i,.
CC(C#Cc1c([C@@H](C)Oc2ccccc2)nnn1Cc1ccccc1)Oc1ccccc1 (stereo not given in full),-6.3*,-6.3
CCCCCCCCN1[C@@H](CC(=O)OCC)c2cc(F)ccc2S1(=O)=O,i,.
COc1ccc(CC(=O)Nc2nc(C)cs2)cc1,i,.
CS(=O)(=O)N(CC(=O)Nc1ccc(F)cc1F)C1CCCCC1,i,0.06
CC(C)c1cccc(C(C)C)c1NC(=O)c1ccccc1,i,0.16
COc1cccc(-c2nc(C(=O)NCC3CCCO3)cc3c2[nH]c2ccccc23)c1 (stereo not given),-5.7*,-5.7
Clc1ccc(CSc2nncn2-c2ccccn2)cc1,i,0.68
CCOc1cc(/C=N/NS(=O)(=O)c2ccccc2)ccc1OS(=O)(=O)c1ccc(C)cc1,i,.
CCCn1c(O)c(N=NC(=O)c2ccco2)c2ccccc21,i,11*
CCCCc1nnc(NC(=O)c2ccc3[nH]c(=O)c(=O)[nH]c3c2)s1,i,0.68
O=C(c1cccc(-c2nnc(-c3ccccc3)o2)c1)N1CCCCC1,i,0.13
SMILES,KCNQ2 inh,KCNQ2 pot
C(#Cc1ccccc1)CN1CCCCC1,i,6.3*
CCc1ccc(C(C)NC(=O)C2(C)CC2(Br)Br)cc1 (stereo not given),i,0.22
Cc1nc2ccccc2c(=O)n1NC(=O)c1ccc(Cl)cc1,i,1.8
CSc1ccccc1NC(=O)CO/N=C(\C)c1cc2ccccc2o1,i,.
C=CCOc1c(Br)cc(CNc2ccc(NC(=O)C(C)C)cc2)cc1OCC,i,8.3*
Cc1ccccc1C(=O)c1cccn1CC(=O)NCc1cccc(Cl)c1,i,.
CCc1cccc(CC)c1NC(=O)c1cc(CN2C(=O)c3ccccc3C2=O)ccc1OC,-8*,-8
CCN=C(NCC)SC1CC(=O)N(c2cccc(OC)c2)C1=O (stereo not given),-5.8*,-5.8
CN1c2ccccc2C(C)(C)C12C=Cc1cc(O)ccc1O2 (stereo not given),-7.1*,-7.1
COc1cc(CC(=O)N(c2ccccc2)c2nc(C)cs2)cc(OC)c1OC,i,0.39
O=C(CNS(=O)(=O)c1ccc(Cl)cc1)OCC(=O)N1CCCc2ccccc21,i,.
CCOc1ccc(CCNC(=O)c2cnc(C)cn2)cc1OCC,i,.
CSc1nsc(SCC(=O)N2CCN(c3ccccc3)CC2)n1,i,.
O=C1CCCC(O)=C1Sc1ccccc1C(=O)O,i,.
COC(=O)c1ccc(/C=N/N2CCN(Cc3ccc(C)cc3C)CC2)cc1,-7.8*,-7.8
O=Cc1c(-c2ccc(Cl)cc2)oc2ccc(O)cc12,i,.
COc1ccc(NC(=O)/C(=C/c2ccc3c(c2)OCO3)NC(C)=O)cc1,i,.
O=c1cc(Cl)[nH]c(=O)n1Cc1ccccc1,i,1.1
O=C(CSc1ccc(F)cc1)Nc1nnc(-c2ccco2)o1,i,1.8
CCCCn1c(N)c(N(CCC(C)C)C(=O)c2ccc(N3CCCC3=O)cc2)c(=O)[nH]c1=O,i,0.9
CN(C(=O)CC1C(=O)NCCN1CC(c1ccccc1)c1ccccc1)C(C1CC1)C1CC1 (stereo not given),i,.
O=S(=O)(NCc1ccccc1Cl)c1cccs1,i,0.22

# Screens deposited in PubChem BioAssay by Johns Hopkins Ion Channel Center.
